Experimental data taken from paper PMC7862700, “An all-to-all approach to the identification of sequence-specific readers for epigenetic DNA modifications on cytosine”.

Tests used:
Assay in all cases: DAPPL (digital affinity profiling via proximity ligation, sequencing); 10 mM Tris-HCl pH 7.5, 50 mM NaCl, 1 mM DTT, 4% glycerol, room temperature, 30 min; GST-TFs on glutathione beads, 16-mer random dsDNA library, 0.1% formaldehyde crosslink after washing; high values mean tight binding
Settings in all cases: protein: recombinant; tags: N-terminal GST; dsDNA, one strand shown
FEV = molecular target: T1, FEV (Homo sapiens, UniProt Q99581 1-238)
T1 sequence: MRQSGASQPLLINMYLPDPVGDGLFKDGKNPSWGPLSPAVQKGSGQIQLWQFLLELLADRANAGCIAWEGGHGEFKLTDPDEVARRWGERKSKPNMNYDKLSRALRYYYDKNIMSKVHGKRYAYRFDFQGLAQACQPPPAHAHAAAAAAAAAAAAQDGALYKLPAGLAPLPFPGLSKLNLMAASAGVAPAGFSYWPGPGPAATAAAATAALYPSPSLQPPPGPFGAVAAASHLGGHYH
How it was run: (§1)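 GST fusions of human transcription factors were expressed in yeast and captured with glutathione beads. Once given DNA barcodes and pooled alongside a tag-only sample, they were incubated for 30 min at room temperature with 200 nmole of a random double-stranded 16-mer DNA library in Tris/NaCl/DTT/glycerol buffer, then washed, crosslinked (0.1% formaldehyde), proximity-ligated, PCR-amplified and sequenced on an Illumina NextSeq500. The binding signal of each hexamer is its read frequency for a factor divided by its frequency for the tag-only sample.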

ETV5 = ETV5 (Homo sapiens, UniProt P41161 1-510)
Sequence of ETV5 (P41161 whole entry): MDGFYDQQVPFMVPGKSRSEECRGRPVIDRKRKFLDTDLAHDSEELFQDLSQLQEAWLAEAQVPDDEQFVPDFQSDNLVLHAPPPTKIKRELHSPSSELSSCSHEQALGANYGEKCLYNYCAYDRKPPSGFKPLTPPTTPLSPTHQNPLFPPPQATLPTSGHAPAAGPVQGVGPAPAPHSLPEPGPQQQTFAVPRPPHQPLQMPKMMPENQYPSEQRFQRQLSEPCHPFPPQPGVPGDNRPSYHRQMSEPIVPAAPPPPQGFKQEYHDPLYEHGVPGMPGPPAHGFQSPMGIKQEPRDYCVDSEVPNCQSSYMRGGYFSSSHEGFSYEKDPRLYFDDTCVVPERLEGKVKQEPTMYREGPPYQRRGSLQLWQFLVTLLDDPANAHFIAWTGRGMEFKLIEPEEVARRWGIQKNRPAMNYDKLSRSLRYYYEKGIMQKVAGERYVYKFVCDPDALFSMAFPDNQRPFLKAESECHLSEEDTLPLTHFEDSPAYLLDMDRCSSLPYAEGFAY
How it was run: as §1

SPIC = molecular target: T2, SPIC (Homo sapiens, UniProt Q8N5J4 1-248)
T2 sequence: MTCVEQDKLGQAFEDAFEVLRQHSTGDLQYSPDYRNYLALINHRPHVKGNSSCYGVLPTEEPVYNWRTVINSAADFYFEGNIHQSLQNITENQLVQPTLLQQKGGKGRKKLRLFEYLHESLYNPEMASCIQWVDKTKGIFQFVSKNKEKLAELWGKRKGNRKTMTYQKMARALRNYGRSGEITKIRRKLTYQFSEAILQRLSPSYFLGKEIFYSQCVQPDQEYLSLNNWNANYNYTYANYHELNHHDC
How it was run: as §1

ELF4 = ELF4 (Homo sapiens, UniProt Q99607 1-663)
Sequence of ELF4 (Q99607 whole entry): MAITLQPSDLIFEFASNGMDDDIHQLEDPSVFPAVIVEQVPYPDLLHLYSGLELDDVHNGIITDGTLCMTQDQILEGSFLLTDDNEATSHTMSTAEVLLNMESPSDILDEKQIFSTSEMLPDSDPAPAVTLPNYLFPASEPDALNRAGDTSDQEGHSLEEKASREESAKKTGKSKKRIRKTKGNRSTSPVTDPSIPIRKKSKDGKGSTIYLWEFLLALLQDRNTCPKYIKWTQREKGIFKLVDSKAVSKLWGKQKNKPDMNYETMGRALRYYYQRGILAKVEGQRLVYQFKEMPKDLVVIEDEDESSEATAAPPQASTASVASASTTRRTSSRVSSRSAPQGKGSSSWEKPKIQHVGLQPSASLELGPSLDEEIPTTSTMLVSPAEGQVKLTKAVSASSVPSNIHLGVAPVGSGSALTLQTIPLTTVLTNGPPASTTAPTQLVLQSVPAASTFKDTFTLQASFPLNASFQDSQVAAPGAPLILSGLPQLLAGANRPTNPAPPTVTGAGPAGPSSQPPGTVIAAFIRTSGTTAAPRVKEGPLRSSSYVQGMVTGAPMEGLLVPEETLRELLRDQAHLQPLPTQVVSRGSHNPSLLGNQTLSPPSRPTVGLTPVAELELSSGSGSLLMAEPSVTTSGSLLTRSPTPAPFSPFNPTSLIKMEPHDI
How it was run: as §1

ELK4 = molecular target: T3, ELK4 (Homo sapiens, UniProt P28324-2 1-405)
T3 sequence: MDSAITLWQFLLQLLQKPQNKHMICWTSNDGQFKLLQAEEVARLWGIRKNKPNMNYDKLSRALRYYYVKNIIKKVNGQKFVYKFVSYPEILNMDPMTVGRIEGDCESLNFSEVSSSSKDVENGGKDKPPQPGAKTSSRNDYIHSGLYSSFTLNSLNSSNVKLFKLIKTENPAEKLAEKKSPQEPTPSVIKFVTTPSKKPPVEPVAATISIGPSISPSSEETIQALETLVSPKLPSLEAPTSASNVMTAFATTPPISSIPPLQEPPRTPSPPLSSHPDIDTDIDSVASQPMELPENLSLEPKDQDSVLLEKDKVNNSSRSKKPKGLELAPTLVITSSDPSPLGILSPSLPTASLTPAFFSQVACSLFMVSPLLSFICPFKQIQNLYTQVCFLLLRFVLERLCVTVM
How it was run: as §1

ETV2 = molecular target: T4, ETV2 (Homo sapiens, UniProt O00321 1-342)
T4 sequence: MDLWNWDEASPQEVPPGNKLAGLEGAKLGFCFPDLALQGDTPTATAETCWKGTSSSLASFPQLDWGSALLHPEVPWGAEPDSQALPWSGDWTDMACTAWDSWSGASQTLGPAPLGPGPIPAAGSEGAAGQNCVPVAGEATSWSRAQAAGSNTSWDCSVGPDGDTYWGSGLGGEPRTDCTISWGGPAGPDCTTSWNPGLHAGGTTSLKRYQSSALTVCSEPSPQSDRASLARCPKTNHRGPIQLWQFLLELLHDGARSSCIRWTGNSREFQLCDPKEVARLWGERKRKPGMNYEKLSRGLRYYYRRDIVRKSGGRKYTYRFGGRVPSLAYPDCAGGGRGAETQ
How it was run: as §1

ELF3 = molecular target: T5, ELF3 (Homo sapiens, UniProt P78545 1-371)
T5 sequence: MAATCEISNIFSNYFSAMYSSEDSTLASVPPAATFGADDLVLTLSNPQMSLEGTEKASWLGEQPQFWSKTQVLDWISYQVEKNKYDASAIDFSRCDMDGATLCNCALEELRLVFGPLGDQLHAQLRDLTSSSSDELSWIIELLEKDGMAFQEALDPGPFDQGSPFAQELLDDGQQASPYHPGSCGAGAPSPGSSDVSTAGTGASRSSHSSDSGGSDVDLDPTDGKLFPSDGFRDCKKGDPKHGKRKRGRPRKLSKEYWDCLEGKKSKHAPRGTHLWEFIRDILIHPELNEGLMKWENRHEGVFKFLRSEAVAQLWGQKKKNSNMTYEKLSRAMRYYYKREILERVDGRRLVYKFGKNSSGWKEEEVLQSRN
How it was run: as §1

ETV1 = ETV1 (Homo sapiens, UniProt P50549 1-477)
Sequence of ETV1 (P50549 whole entry): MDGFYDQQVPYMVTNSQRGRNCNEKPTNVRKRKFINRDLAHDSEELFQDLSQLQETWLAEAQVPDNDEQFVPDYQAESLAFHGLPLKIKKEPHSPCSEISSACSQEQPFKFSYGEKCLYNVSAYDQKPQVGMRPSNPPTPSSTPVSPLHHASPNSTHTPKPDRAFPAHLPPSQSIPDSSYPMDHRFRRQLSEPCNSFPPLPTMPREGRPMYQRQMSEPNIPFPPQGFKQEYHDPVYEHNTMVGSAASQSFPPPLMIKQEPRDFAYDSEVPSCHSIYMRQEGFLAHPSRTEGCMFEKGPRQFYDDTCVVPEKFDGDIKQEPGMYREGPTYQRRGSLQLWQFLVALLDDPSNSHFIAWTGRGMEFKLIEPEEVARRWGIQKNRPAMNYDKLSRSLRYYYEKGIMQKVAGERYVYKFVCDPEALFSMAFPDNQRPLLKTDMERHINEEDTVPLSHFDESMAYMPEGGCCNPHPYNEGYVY
How it was run: as §1

ERF = molecular target: T6, ERF (Homo sapiens, UniProt P50548 1-548)
T6 sequence: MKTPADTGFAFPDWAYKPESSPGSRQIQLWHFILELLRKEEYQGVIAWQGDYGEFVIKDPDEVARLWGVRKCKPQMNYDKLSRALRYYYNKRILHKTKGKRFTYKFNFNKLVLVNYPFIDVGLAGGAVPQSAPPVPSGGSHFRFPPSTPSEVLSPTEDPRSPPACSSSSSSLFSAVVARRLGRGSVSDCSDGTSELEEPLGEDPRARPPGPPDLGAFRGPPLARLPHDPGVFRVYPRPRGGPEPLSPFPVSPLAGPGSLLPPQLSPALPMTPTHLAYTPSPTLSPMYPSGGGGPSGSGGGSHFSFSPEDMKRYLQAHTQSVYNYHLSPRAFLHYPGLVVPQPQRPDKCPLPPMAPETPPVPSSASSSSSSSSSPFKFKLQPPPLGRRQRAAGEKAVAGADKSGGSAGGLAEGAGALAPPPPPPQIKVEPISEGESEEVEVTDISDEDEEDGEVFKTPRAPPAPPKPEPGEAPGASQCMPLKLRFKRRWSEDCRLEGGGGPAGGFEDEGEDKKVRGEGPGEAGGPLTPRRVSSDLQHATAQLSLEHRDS
How it was run: as §1

ETV3L = molecular target: T7, ETV3L (Homo sapiens, UniProt Q6ZN32 1-361)
T7 sequence: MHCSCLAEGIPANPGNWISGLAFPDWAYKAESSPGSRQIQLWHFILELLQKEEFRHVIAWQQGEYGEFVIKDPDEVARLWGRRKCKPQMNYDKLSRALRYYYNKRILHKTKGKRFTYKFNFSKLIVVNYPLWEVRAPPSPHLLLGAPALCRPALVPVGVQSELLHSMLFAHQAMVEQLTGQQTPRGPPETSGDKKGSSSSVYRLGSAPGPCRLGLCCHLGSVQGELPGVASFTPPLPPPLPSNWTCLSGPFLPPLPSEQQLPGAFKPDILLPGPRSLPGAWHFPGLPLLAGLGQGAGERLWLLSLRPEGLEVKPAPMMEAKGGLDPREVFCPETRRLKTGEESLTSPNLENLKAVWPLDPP
How it was run: as §1

ETS2 = molecular target: T8, ETS2 (Homo sapiens, UniProt P15036 1-469)
T8 sequence: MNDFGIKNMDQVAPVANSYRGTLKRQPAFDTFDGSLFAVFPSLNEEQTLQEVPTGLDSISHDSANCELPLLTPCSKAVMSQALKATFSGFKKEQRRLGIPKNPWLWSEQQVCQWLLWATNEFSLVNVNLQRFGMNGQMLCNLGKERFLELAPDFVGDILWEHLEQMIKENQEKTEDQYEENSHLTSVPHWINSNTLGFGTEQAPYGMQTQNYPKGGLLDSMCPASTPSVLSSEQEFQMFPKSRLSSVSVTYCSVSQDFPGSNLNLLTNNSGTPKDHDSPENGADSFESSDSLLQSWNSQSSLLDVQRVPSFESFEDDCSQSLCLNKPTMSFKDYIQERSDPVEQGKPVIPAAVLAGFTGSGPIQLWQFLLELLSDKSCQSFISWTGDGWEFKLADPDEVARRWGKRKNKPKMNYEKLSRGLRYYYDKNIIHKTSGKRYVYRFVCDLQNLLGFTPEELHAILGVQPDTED
How it was run: as §1

SPDEF = molecular target: T9, SPDEF (Homo sapiens, UniProt O95238 1-335)
T9 sequence: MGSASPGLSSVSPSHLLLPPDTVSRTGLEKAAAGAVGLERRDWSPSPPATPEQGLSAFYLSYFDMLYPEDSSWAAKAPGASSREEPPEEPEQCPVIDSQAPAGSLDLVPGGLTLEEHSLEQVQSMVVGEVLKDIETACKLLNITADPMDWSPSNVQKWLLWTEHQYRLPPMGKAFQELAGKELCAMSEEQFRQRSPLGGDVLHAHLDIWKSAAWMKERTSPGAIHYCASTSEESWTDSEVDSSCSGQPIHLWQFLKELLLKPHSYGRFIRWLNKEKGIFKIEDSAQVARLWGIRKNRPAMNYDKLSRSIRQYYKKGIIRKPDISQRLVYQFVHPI
How it was run: as §1

ETV7 = molecular target: T10, ETV7 (Homo sapiens, UniProt Q9Y603 1-341)
T10 sequence: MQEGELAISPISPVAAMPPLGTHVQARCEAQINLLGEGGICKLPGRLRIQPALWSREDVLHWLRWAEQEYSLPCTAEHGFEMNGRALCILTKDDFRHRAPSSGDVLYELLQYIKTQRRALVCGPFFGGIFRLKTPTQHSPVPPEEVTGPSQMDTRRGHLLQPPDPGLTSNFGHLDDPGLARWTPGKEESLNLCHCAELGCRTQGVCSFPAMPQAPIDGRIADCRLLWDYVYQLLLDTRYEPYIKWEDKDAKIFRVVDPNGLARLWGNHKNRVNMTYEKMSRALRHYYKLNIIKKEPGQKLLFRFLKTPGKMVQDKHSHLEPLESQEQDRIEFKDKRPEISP
How it was run: as §1

ELF5 = molecular target: T11, ELF5 (Homo sapiens, UniProt Q9UKW6-2 1-255)
T11 sequence: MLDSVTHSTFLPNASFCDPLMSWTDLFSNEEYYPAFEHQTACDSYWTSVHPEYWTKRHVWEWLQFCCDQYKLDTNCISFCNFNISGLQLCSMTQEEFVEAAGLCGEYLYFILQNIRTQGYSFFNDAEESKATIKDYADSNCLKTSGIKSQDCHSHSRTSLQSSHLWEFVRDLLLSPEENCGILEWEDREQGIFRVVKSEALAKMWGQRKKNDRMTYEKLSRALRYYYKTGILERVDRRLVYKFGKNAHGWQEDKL
How it was run: as §1

ETV3 = molecular target: T12, ETV3 (Homo sapiens, UniProt P41162-2 1-143)
T12 sequence: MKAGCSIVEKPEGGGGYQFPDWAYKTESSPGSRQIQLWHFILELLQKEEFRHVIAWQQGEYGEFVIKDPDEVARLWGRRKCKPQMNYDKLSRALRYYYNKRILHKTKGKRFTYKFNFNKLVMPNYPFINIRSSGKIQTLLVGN
How it was run: as §1

ETV6 = ETV6 (Homo sapiens, UniProt P41212 1-452)
Sequence of ETV6 (P41212 whole entry): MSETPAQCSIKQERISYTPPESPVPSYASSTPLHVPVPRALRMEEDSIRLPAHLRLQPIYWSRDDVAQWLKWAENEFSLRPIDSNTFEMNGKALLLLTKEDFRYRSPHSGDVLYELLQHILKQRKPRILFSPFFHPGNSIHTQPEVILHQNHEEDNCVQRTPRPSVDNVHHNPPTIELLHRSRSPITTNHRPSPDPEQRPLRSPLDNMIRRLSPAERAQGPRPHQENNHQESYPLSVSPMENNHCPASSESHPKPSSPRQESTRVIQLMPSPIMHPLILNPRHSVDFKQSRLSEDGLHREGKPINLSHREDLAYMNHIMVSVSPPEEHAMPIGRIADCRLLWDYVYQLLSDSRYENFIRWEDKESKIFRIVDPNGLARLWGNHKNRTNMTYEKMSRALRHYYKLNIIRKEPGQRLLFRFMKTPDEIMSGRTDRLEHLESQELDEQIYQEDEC
How it was run: as §1

| Sequence | binding signal (FEV) | binding signal (ETV5) | binding signal (SPIC) | binding signal (ELF4) | binding signal (ELK4) | binding signal (ETV2) | binding signal (ELF3) | binding signal (ETV1) | binding signal (ERF) | binding signal (ETV3L) | binding signal (ETS2) | binding signal (SPDEF) | binding signal (ETV7) | binding signal (ELF5) | binding signal (ETV3) | binding signal (ETV6) |
| --- | --- | --- | --- | --- | --- | --- | --- | --- | --- | --- | --- | --- | --- | --- | --- | --- |
| ACATCA | 1.17 fold enrichment (6-mer frequency, TF over GST control) | 1.17 fold enrichment (6-mer frequency, TF over GST control) | 1.13 fold enrichment (6-mer frequency, TF over GST control) | 1.19 fold enrichment (6-mer frequency, TF over GST control) | 1.14 fold enrichment (6-mer frequency, TF over GST control) | 1.22 fold enrichment (6-mer frequency, TF over GST control) | 1.15 fold enrichment (6-mer frequency, TF over GST control) | 1.15 fold enrichment (6-mer frequency, TF over GST control) | 1.13 fold enrichment (6-mer frequency, TF over GST control) | 1.08 fold enrichment (6-mer frequency, TF over GST control) | 1.11 fold enrichment (6-mer frequency, TF over GST control) | 1.07 fold enrichment (6-mer frequency, TF over GST control) | 1.1 fold enrichment (6-mer frequency, TF over GST control) | 1.07 fold enrichment (6-mer frequency, TF over GST control) | 1.14 fold enrichment (6-mer frequency, TF over GST control) | 1.16 fold enrichment (6-mer frequency, TF over GST control) |
| GTCCCC | 1.18 fold enrichment (6-mer frequency, TF over GST control) | 1.27 fold enrichment (6-mer frequency, TF over GST control) | 1.26 fold enrichment (6-mer frequency, TF over GST control) | 1.2 fold enrichment (6-mer frequency, TF over GST control) | 1.26 fold enrichment (6-mer frequency, TF over GST control) | 1.22 fold enrichment (6-mer frequency, TF over GST control) | 1.38 fold enrichment (6-mer frequency, TF over GST control) | 1.29 fold enrichment (6-mer frequency, TF over GST control) | 1.23 fold enrichment (6-mer frequency, TF over GST control) | 1.15 fold enrichment (6-mer frequency, TF over GST control) | 1.15 fold enrichment (6-mer frequency, TF over GST control) | 1.14 fold enrichment (6-mer frequency, TF over GST control) | 1.27 fold enrichment (6-mer frequency, TF over GST control) | 1.13 fold enrichment (6-mer frequency, TF over GST control) | 1.14 fold enrichment (6-mer frequency, TF over GST control) | 1.24 fold enrichment (6-mer frequency, TF over GST control) |
| GTACAC | 1.2 fold enrichment (6-mer frequency, TF over GST control) | 1.27 fold enrichment (6-mer frequency, TF over GST control) | 1.33 fold enrichment (6-mer frequency, TF over GST control) | 1.29 fold enrichment (6-mer frequency, TF over GST control) | 1.23 fold enrichment (6-mer frequency, TF over GST control) | 1.17 fold enrichment (6-mer frequency, TF over GST control) | 1.26 fold enrichment (6-mer frequency, TF over GST control) | 1.2 fold enrichment (6-mer frequency, TF over GST control) | 1.15 fold enrichment (6-mer frequency, TF over GST control) | 1.16 fold enrichment (6-mer frequency, TF over GST control) | 1.18 fold enrichment (6-mer frequency, TF over GST control) | 1.2 fold enrichment (6-mer frequency, TF over GST control) | 1.24 fold enrichment (6-mer frequency, TF over GST control) | 1.2 fold enrichment (6-mer frequency, TF over GST control) | 1.21 fold enrichment (6-mer frequency, TF over GST control) | 1.29 fold enrichment (6-mer frequency, TF over GST control) |
